Source: PubChem
DT40 TDP1 no CPT – qHTS for Inhibitors of human tyrosyl-DNA phosphodiesterase 1 (TDP1): qHTS in cells in absence of CPT. DT40 Tdp1-/- hTDP1 cells, no CPT, ATP luminescence, 48 h. Potency, µM (series often up to 46.2 µM), without a hit: top-dose activity change, negative = growth inhibition, actives largely listed as inhibitors. 15% of 420,000 active; also: potency is read from the fitted curve at half-maximal effect; % is scaled to controls: 0 for no effect and ±100 for the full control effect; nearly all actives have a fitted effect of over 55% in size
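Seeded 400 DT40-hTDP1 cells/well (vehicle DMSO, no 20 nM CPT); pinned compounds; ≥48 hr at 37 °C; CellTiter-Glo luminescence as viability measure.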
TGFb SMAD3 inh – qHTS for Inhibitors of TGF-b; HepG2 CAGA-GFP TGF-b/SMAD3 reporter, GFP fluorescence, 18 h; TGF-beta stimulated, 500 pg/mL final; Potency, µM (top dose mostly 46.1 µM), for inactives: at the top dose activity, negative = inhibition, most hits filed as inhibitors; 1.2% of 410,000 active; AID 588855, 2011; also: potency is read from the fitted curve at half-maximal effect; % is scaled to controls: 0 for no effect and ±100 for the full control effect; nearly all actives have a fitted effect of over 65% in size
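First, reporter cells (HEPG2 CAGA-GFP) rested 2 h at 37 degrees C. Next, compounds were pinned in and TGF-beta added to 500 pg/mL final. After 18 h, GFP was imaged per cell and summed per well.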
HepG2 viability – qHTS for Inhibitors of TGF-b: Cytotox Counterscreen. Potency, µM (top dose mostly 46.1 µM), for the others: top-dose activity change, negative = cytotoxicity, actives largely listed as cytotoxic. AID 588856, 2011. 0.76% of 410,000 active. HepG2 CAGA-GFP viability, ATP luminescence, 18 h; also: potency is read from the fitted curve at half-maximal effect
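HepG2 CAGA-GFP cells (1000/well, DMEM with 1% FBS) received compound, then TGF-beta at 500 pg/mL final, and were incubated 18 hours at 37 degrees C. Viability was read by CellTiter-Glo luminescence. Media-only wells were set as complete cell-killing and DMSO as no toxicity.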
DT40 TDP1 CPT – qHTS for Inhibitors of human tyrosyl-DNA phosphodiesterase 1 (TDP1): qHTS in cells in presence of CPT. chicken DT40 Tdp1-/-;hTDP1 cells + 20 nM CPT, ATP luminescence, 48 h. AID 686979, 2013. Potency, µM (highest dose often 46.2 µM), for inactives: at the top dose activity change, negative = growth inhibition, actives largely listed as inhibitors. 12% of 420,000 active; also: potency is read from the fitted curve at half-maximal effect; % is scaled to controls: 0 for no effect and ±100 for the full control effect; nearly all actives have a fitted effect of over 55% in size
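Cell growth measured by CellTiter-Glo luminescence after a minimum 48 h, 37 C compound exposure with 20 nM CPT in Tdp1-knockout DT40 cells stably expressing hTDP1, seeded 400/well; qHTS titration format.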
IL-1B inflam inh – qHTS for Inhibitors of Inflammasome Signaling: IL-1-beta AlphaLISA Primary Screen. THP-1 LPS/ATP IL-1B secretion, AlphaLISA, 16 h; stronger effect = lower value. 4.7% of 360,000 active. activity change, % at 57.5 µM; in the data active = activity change below about -50%; inconclusive = mostly about -30% to -49%; also: % is scaled to controls: 0 for no effect and ±100 for the full control effect
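Secreted IL-1B measured by AlphaLISA bead assay after 16 h compound exposure of THP-1 cells; compounds (final up to 57.5 uM) added 1 h before LPS (250 ng/mL) and ATP (1.25 mM) stimulation; lower signal means less secretion.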
ASM inhibitor – Inhibitors of Secretory Acid Sphingomyelinase (S-ASM): qHTS | Sphingomyelin phosphodiesterase (Homo sapiens), P17405 | placental ASM, HMU-PC fluorogenic substrate, 60 min | Potency, µM (series often up to 57.5 µM), for the others: at the top dose activity change, negative = inhibition, actives largely listed as inhibitors | 0.006% of 340,000 active; also: potency is read from the fitted curve at half-maximal effect
Target sequence (P17405 47-631 limits assumed): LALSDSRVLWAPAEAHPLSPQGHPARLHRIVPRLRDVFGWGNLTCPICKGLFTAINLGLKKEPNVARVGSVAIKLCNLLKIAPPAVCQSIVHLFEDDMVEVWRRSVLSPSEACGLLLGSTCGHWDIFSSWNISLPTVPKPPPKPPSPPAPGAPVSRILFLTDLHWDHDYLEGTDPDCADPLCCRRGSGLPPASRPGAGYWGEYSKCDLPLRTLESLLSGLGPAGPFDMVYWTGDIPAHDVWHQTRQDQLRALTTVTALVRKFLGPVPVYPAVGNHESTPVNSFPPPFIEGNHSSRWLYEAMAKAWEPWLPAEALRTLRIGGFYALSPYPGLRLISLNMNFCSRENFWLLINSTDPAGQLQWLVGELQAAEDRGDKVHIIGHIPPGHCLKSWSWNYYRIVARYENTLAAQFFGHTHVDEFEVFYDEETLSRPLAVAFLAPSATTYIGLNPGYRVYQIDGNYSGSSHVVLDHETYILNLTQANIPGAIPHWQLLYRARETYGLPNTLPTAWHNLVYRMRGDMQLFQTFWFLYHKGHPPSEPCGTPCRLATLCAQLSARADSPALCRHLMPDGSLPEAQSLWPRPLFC
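HMU-PC0 cleavage (9 uM final) by human placental ASM, 60 min at 37 °C following 10 min compound exposure at RT; stopped at pH 10, fluorescence Ex 386/Em 447 nm.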
Active calls of the source: *; i = inactive; ? = inconclusive; · = not tested or not shown; [ ] = dose if it differs, or a comment. An excerpt weighted towards active compounds, which were near 19% of everything screened. Unless noted, calls follow the shape of the dose curve; as a rule, active = well fitted curve in the direction sought with a large enough effect; inconclusive = small, poorly fitted or top-dose-only effect, or another doubt; inactive = no such curve, though single readings can be large; an effect the other way counts as inactive or inconclusive.

SMILES	DT40 TDP1 no CPT	TGFb SMAD3 inh	HepG2 viability	DT40 TDP1 CPT	IL-1B inflam inh	ASM inhibitor
Cc1ccc(Cl)cc1N1CCN(C(=O)CCn2c(=O)c3cccn3c3cccnc32)CC1	6.51µM*	-19.1%	7.4%	9.2µM*	·	·
COc1cc2nc(CN3CCC(C(O)(c4ccccc4)c4ccccc4)CC3)[nH]c(=O)c2cc1OC	18.4µM*	0.2%	24.4%	?	10.4	0.4%
COCCn1c(C)cc(C2=NNC(=Nc3ccc(Cl)cc3Cl)SC2)c1C	?	-13.9%	7.5%	?	-5.4	-2.2%
Cc1ccsc1/C=N\NC(=O)Cn1nnc2ccccc21	18.4µM*	-19.0%	2.1%	?	11.6	-3.6%
CC1=C(C(=O)OCc2ccc(C)cc2)C(c2ccccc2C(F)(F)F)CC(=O)N1 (configuration not stated)	20.6µM*	?	-48.2%	23.1µM*	·	·
CCOc1ccc(NC(=O)Cn2cc(C(C)=O)c3ccccc32)cc1	?	4.8%	-16.3%	?	41.3	-4.4%
Cc1ccc(S(=O)(=O)Nc2cccc3ncccc23)s1	1.03µM*	?	-0.2%	0.92µM*	-112.3*	6.4%
O=C(Nc1cc(-c2ccccc2)nn1-c1c(Cl)cccc1Cl)c1ccc(F)cc1	18.4µM*	-44.4%	9.7%	20.6µM*	-25.1	-5.2%
CCC(C)(C)C1CCC2(CC1)NC(=O)N(CC(=O)N(C)Cc1ccc(OC(F)F)cc1)C2=O (configuration not stated)	7.31µM*	-20.6%	-33.9%	-96.8%	-4.3	-4.9%
Cc1[nH]c2ccccc2c1C(C[N+](=O)[O-])c1cccs1 (configuration not stated)	?	-18.1%	1.8%	?	-95.9*	-3.8%
COc1ccc(S(=O)(=O)NCCc2sc(C)nc2C)cc1F	·	-22.4%	-35.2%	·	·	·
COc1cccc(Cn2c(=O)n(-c3ccccc3C)c(=O)c3c2c2cc(C)ccc2n3C)c1	13µM*	-27.6%	-4.0%	18.4µM*	·	·
COc1ccc(OC)c(-c2cc(Cl)c3c(c2)CC(CNC(=O)[C@@H]2CCCN2C(C)=O)O3)c1 (some centres not stated)	-15.4%	·	·	19.5%[9.04 µM]	·	·
C(#Cc1ccccc1)C[N+]1(CC#Cc2cccc3ccccc23)CCOCC1	4.61µM*	-2.4%	-14.2%	6.51µM*	-84.4*	-6.5%
CCCCN1CCCCC1(C)C(=O)NCc1cccc(OC)c1 (configuration not stated)	?	-10.0%	-4.9%	-29.6%	28.9	·
COc1ccc2c(c1)C(=O)N1[C@H]3c4cc(Cl)ccc4OC[C@@H]3[C@H](c3ccccc3)[C@]1(C)C(=O)N2	?	1.3%	-19.1%	?	?	-22.0%
NS(=O)(=O)c1ccc(NC(=O)C(=O)NCCC(=O)O)cc1	-1.5%	3.8%	-0.8%	2.8%	24.2	4.7%
CC(=O)NC(c1ccc(F)c(F)c1)c1nc(-c2cccc(C(C)C)c2)cs1 (configuration not stated)	23.1µM*	-11.7%	-14.3%	16.4µM*	?	·
COc1cc2nc(NCCc3ccc(Cl)cc3)n3nc(-c4ccccc4)nc3c2cc1OC	?	-17.3%	-16.4%	-24.7%	·	·
COc1ccccc1C(=O)Nc1nc2cc3c(cc2s1)OCCO3	5.8µM*	-2.9%	-52.4%	5.8µM*	9.1	13.7%
CN1CCN(c2ccc(CNC(=O)c3cccc4c(-c5ccc(F)c(F)c5)coc34)cc2)CC1	?	?	-113.6%	?	-10.9	·
COc1cccc(CNC(=O)CN2CCC(c3nc4ccc(C)cc4[nH]3)CC2)c1	?	-4.0%	-41.7%	?	-60.5*	1.8%
Cc1ccc(NC(=O)CCCNC(=O)c2ccc(Cl)cc2)c(Br)c1	-28.4%	-8.0%	-9.0%	6.5%	2.5	3.9%
COc1ccc(CC(N)c2csc(NC(=O)c3ccccc3)n2)cc1 (configuration not stated)	?	-6.6%	-34.8%	?	?	·
Cc1ccc(S(=O)(=O)N2CCN(C(=O)COC(=O)c3cccc(Cl)c3)CC2)c(C)c1	?	-0.7%	10.2%	?	28.8	1.2%
SMILES	DT40 TDP1 no CPT	TGFb SMAD3 inh	HepG2 viability	DT40 TDP1 CPT	IL-1B inflam inh	ASM inhibitor
COC(=O)c1cccc(Nc2c3c(nc4ccccc24)CCC3)c1	10.3µM*	-27.0%	-28.6%	7.31µM*	-97.5*	1.9%
COc1ccc(C(=O)N2CCN(c3ccc(C)cc3C)CC2)cc1OC	25.9µM*	0.6%	-34.4%	20.6µM*	-17.0	7.6%
O=C(NC1CC1)c1ccc2sc([C@H]3C[C@H](O)[C@@H](CO)O3)nc2c1	-9.0%	16.8%	-0.2%	0.5%	-15.8	·
O=Cc1cccnc1SCc1ccccc1	1.46µM*	19.8%	-35.0%	2.31µM*	54.2	-1.3%
CC12CCC(=O)N1C(C(=O)NCCc1ccc(S(N)(=O)=O)cc1)CS2 (configuration not stated)	-4.5%	4.8%	5.0%	-0.7%	6.9	-1.4%
CCn1c(SCC(=O)Nc2ccc(OC)cc2)nc2nc3c(cc2c1=O)COC(C)(C)C3	?	8.2%	-0.7%	-20.9%	0.0	-1.3%
COc1cc(C#Cc2c(C=O)n(C)c3ccccc23)cc(OC)c1	23.1µM*	7.3%	-8.8%	?	28.4	i
c1ccc2c(c1)C1=NCCN1c1ccccc1-2	2.31µM*	10µM*	-24.0%	2.91µM*	-105.4*	·
O=C(CCn1c(=O)c2cccn2c2cccnc21)N1CCN(c2ccccc2F)CC1	23.1µM*	-16.7%	-1.2%	?	·	·
COc1ccc(NS(=O)(=O)c2cccc(C(=O)N3CCN(Cc4ccc5c(c4)OCO5)CC3)c2)cc1	?	0.0%	-29.7%	25.9µM*	-24.8	0.4%
CCN1C(=O)[C@H]2[C@@H](c3ccc(C)cc3)N3C(=O)N(c4cccc(Br)c4)C(=O)[C@@]3(CC(C)C)[C@H]2C1=O	?	-13.6%	-2.0%	?	-20.2	-5.4%
O=C(c1ccc2c(c1)N(Cc1ccc(Cl)cc1)C(=O)c1ccccc1S2=O)N1CCOCC1 (configuration not stated)	?	?	-35.4%	?	·	·
